Experimental data as given in PubChem BioAssay (Tox21).
Inconclusive results are not listed. Entries that show only a call come without a potency. Activity calls are given as the source filed them. Unless noted, the call rests on the fitted dose curve; in most records, active means well fitted curve in the direction sought with a large enough effect in the repeat runs; inconclusive means weak or mixed curves; inactive means no such curve, though single readings can be large; an effect the other way counts as inactive or inconclusive.

Columns and labels:
[1] = target: Aryl hydrocarbon receptor (Homo sapiens) (UniProt P35869); assay: qHTS assay to identify small molecule that activate the aryl hydrocarbon receptor (AhR) signaling pathway (AID 743085); further: nearly all actives have a fitted effect of over 15% in size; further: potency means the concentration at half of the fitted maximal effect;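 on activation: HG2L7.5c1 human HepG2 liver cells with stably integrated DRE-driven firefly reporter; series mostly up to about 70 µM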
Method in brief: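 A multiplexed format paired cell viability (CellTiter-Fluor fluorescence) with AhR-dependent luciferase output (ONE-Glo luminescence) in the same wells of HepG2 DRE-luc cells after 24 h compound exposure at 37C.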

[2] = qHTS assay to identify small molecule that activate the aryl hydrocarbon receptor (AhR) signaling pathway - cell viability counter screen (AID 743086);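 further: HepG2 liver cells carrying the AhR DRE luciferase reporter; series mostly up to about 70 µM; nearly all actives have a fitted effect of over 45% in size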
Method in brief: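 HepG2-AhR-luc (HG2L7.5c1) cells, 4000/well, treated 24 h at 37 C with compound; viability measured as CellTiter-Fluor fluorescence after 30 min in the same wells as the luciferase read.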

[3] = target: Peroxisome proliferator-activated receptor gamma (Homo sapiens) (UniProt P37231); assay: qHTS assay to identify small molecule agonists of the peroxisome proliferator-activated receptor gamma (PPARg) signaling pathway (AID 743094; active means well fitted activation curve with a large enough effect in the signal ratio in the repeat runs, not every such curve was filed as active; the % refers to the signal ratio)
Method in brief: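 Quantitative HTS agonist mode: stable HEK293H line with UAS-beta-lactamase reporter under PPARg control, 17 h compound exposure at 37C, fluorescence after 1 h FRET substrate loading at room temperature.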

[4] = target: Peroxisome proliferator-activated receptor gamma (Homo sapiens) (UniProt P37231); assay: qHTS assay to identify small molecule antagonists of the peroxisome proliferator-activated receptor gamma (PPARg) signaling pathway (AID 743191; calls by dose curve; further: series mostly up to about 63 µM; nearly all actives have a fitted effect of over 30% in size)
Method in brief: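 GeneBLAzer PPARg UAS-bla HEK293H cells, 5 h post-plating, exposed to compounds 17 h at 37C. LiveBLAzer B/G FRET substrate added for 1 h at room temperature; beta-lactamase reporter read by fluorescence intensity.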

[5] = qHTS assay to identify small molecule antagonists of the peroxisome proliferator-activated receptor gamma (PPARg) signaling pathway - cell viability counter screen (AID 743194); further: nearly all actives have a fitted effect of over 55% in size
Method in brief: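 Cytotoxicity counter screen in PPARg-bla HEK293H cells, same wells as reporter assay. Compounds plus 50 nM rosiglitazone (final) for 17 h at 37 C, then viability read by CellTiter-Glo luminescence.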

[6] = qHTS assay for small molecule agonists of the antioxidant response element (ARE) signaling pathway (AID 743202; active means well fitted activation curve with a large enough effect in the signal ratio in the repeat runs, not every such curve was filed as active; the % refers to the signal ratio; further: potency means the concentration at half of the fitted maximal effect)
Method in brief: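 Agonist mode reporter screen: HepG2 cells with ARE-controlled beta-lactamase are incubated with test compounds for 16 h at 37 C, and beta-lactamase activity is measured as fluorescence of cleaved B/G FRET substrate.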

[7] = qHTS assay for small molecule agonists of the antioxidant response element (ARE) signaling pathway - cell viability counter screen (AID 743203; calls by dose curve; further: nearly all actives have a fitted effect of over 55% in size)
Method in brief: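 Seeded at 2,000 cells/well, ARE-bla HepG2 cells were incubated 5 hrs before compound addition. After 16 hrs of treatment at 37C with 5% CO2, CellTiter-Glo reagent was added and luminescence read 30 min later.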

[8] = qHTS assay for small molecule activators of the heat shock response signaling pathway - cell viability counter screen (AID 743209); further: nearly all actives have a fitted effect of over 50% in size
Method in brief: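 First, HSE-bla HeLa cells were seeded at 1500 cells/well and kept overnight at 37 C. Next, compounds were pinned in and incubated 5 h. After the FRET substrate step, CellTiter-Glo was added and luminescence read 30 min later.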

[9] = qHTS assay for small molecule activators of the heat shock response signaling pathway (AID 743210; active means well fitted activation curve with a large enough effect in the signal ratio in the repeat runs, with a control signal flat, not every such curve was filed as active; the % refers to the signal ratio;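 further: HeLa cells with beta-lactamase reporter driven by heat shock elements; series mostly up to about 63 µM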)
Method in brief: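 Quantitative high-throughput format using an engineered HeLa line in which heat shock response elements drive beta-lactamase; after 5 h with compound, cells received a B/G FRET substrate and fluorescence was read.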

[10] = qHTS assay to identify small molecule agonists of the peroxisome proliferator-activated receptor delta (PPARd) signaling pathway - cell viability counter screen (AID 743211); further: nearly all actives have a fitted effect of over 55% in size
Method in brief: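 Tox21 library compounds, delivered in DMSO, were incubated 17 h with PPARd-bla HEK293H cells; cytotoxicity was taken from CellTiter-Glo luminescence read 30 min after reagent addition.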

[11] = target: Peroxisome proliferator-activated receptor delta (Homo sapiens) (UniProt Q03181); assay: qHTS assay to identify small molecule agonists of the peroxisome proliferator-activated receptor delta (PPARd) signaling pathway (AID 743212; calls by dose curve)
Method in brief: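 Quantitative high-throughput agonist screen in a HEK293H beta-lactamase reporter line under UAS control. Compounds in DMSO, at 37 C. Fluorescence read after 2 h with FRET substrate at room temperature.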

[12] = target: Peroxisome proliferator-activated receptor delta (Homo sapiens) (UniProt Q03181); assay: qHTS assay to identify small molecule antagonists of the peroxisome proliferator-activated receptor delta (PPARd) signaling pathway (AID 743215; active means well fitted inhibition curve with a large enough effect in the signal ratio in the repeat runs, not every such curve was filed as active; the % refers to the signal ratio;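 further: cells stimulated with agonist L165041 at 300 nM final during compound exposure; series mostly up to about 62 µM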)
Method in brief: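 Inhibition of L165041-driven (300 nM final) PPARd signaling is scored in HEK293H UAS-bla cells. Exposure lasts 17 h at 37 C; beta-lactamase activity is then read by FRET substrate fluorescence after 2 h at room temperature.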

[13] = target: Vitamin D3 receptor (Homo sapiens) (UniProt P11473); assay: qHTS assay to identify small molecule agonists of the vitamin D receptor (VDR) signaling pathway (AID 743222; calls by dose curve)
Method in brief: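 Quantitative HTS agonist-mode screen: compounds in DMSO were pin-transferred onto VDR-bla cells and incubated 16 h at 37C, 5% CO2. Reporter activity was detected with LiveBLAzer B/G FRET substrate after 2 h at room temperature.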

[14] = target: Vitamin D3 receptor (Homo sapiens) (UniProt P11473); assay: qHTS assay to identify small molecule antagonists of the vitamin D receptor (VDR) signaling pathway (AID 743223; active means well fitted inhibition curve with a large enough effect in the signal ratio in the repeat runs, not every such curve was filed as active; the % refers to the signal ratio)
Method in brief: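 Quantitative HTS in VDR-bla reporter cells stimulated with 1alpha,25-dihydroxyvitamin D3, 3 nM final. Compound exposure 16 h, 37C, 5% CO2. Read-out: beta-lactamase FRET substrate fluorescence, 2 h RT.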

[15] = qHTS assay to identify small molecule agonists of the vitamin D receptor (VDR) signaling pathway - cell viability counter screen (AID 743224); further: series mostly up to about 63 µM; nearly all actives have a fitted effect of over 50% in size
Method in brief: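 Viability is measured in the same wells as the VDR-bla reporter assay: after 16 h compound treatment and 2 h substrate loading, CellTiter-Glo is added and luminescence read 30 min later.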

[16] = qHTS assay to identify small molecule antagonists of the peroxisome proliferator-activated receptor delta (PPARd) signaling pathway - cell viability counter screen (AID 743213); further: nearly all actives have a fitted effect of over 50% in size
Method in brief: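 Same-well viability: cells pre-incubated 5 h, dosed with compound plus 300 nM L165041, kept 17 h at 37 C, FRET substrate 2 h RT, then CellTiter-Glo 30 min RT and luminescence.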

[17] = qHTS assay to identify small molecule agonists of the farnesoid-X-receptor (FXR) signaling pathway - cell viability counter screen (AID 743218); further: nearly all actives have a fitted effect of over 45% in size
Method in brief: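 Cytotoxicity counter-screen run in parallel, same wells: FXR-UAS-bla HEK 293T cells dosed 16 h at 37 C, viability read by CellTiter-Glo luminescence after 30 min at room temperature.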

[18] = qHTS assay to identify small molecule antagonists of the farnesoid-X-receptor (FXR) signaling pathway - cell viability counter screen (AID 743221; active means well fitted cell-killing curve with a large enough effect in the repeat runs, not every such curve was filed as active; further: nearly all actives have a fitted effect of over 50% in size)
Method in brief: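 Cytotoxicity is taken from ATP luminescence (CellTiter-Glo, 30 min, room temperature) in FXR-bla HEK 293T cells previously incubated 16 h at 37 C with compound and chenodeoxycholic acid at 50 uM final.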

[19] = target: Bile acid receptor (Homo sapiens) (UniProt Q96RI1); assay: qHTS assay to identify small molecule antagonists of the farnesoid-X-receptor (FXR) signaling pathway (AID 743217; active means well fitted inhibition curve with a large enough effect in the signal ratio in the repeat runs, not every such curve was filed as active; the % refers to the signal ratio)
Method in brief: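 Antagonist mode against 50 uM (final) chenodeoxycholic acid stimulation in FXR-bla HEK 293T cells, 16 h at 37 °C. Inhibition detected as reduced beta-lactamase activity via LiveBLAzer B/G FRET fluorescence after 2 h at room temperature.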

[20] = target: Bile acid receptor (Homo sapiens) (UniProt Q96RI1); assay: qHTS assay to identify small molecule agonists of the farnesoid-X-receptor (FXR) signaling pathway (AID 743220; active means well fitted activation curve with a large enough effect in the signal ratio in the repeat runs, not every such curve was filed as active; the % refers to the signal ratio)
Method in brief: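 Beta-lactamase reporter under UAS control in GeneBLAzer FXR HEK 293T cells (5000/well) measured with LiveBLAzer FRET substrate after 2 h at room temperature. Compound exposure lasted 16 h at 37C.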

Sequence of Peroxisome proliferator-activated receptor gamma (Homo sapiens) (P37231 whole entry, looked up): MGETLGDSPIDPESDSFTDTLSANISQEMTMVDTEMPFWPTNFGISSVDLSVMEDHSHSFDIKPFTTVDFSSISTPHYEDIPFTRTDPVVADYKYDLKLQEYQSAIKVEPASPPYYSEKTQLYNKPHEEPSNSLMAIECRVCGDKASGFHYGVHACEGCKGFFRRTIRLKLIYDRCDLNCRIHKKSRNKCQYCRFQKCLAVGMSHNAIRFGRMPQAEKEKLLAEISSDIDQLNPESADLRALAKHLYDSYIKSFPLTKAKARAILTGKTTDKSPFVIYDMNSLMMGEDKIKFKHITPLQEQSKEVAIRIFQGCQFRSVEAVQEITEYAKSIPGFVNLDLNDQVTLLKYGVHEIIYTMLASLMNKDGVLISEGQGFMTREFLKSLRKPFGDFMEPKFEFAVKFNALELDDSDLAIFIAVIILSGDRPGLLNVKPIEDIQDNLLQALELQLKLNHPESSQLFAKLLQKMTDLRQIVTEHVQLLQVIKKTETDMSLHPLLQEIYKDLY
Sequence of Aryl hydrocarbon receptor (Homo sapiens) (P35869 whole entry, looked up): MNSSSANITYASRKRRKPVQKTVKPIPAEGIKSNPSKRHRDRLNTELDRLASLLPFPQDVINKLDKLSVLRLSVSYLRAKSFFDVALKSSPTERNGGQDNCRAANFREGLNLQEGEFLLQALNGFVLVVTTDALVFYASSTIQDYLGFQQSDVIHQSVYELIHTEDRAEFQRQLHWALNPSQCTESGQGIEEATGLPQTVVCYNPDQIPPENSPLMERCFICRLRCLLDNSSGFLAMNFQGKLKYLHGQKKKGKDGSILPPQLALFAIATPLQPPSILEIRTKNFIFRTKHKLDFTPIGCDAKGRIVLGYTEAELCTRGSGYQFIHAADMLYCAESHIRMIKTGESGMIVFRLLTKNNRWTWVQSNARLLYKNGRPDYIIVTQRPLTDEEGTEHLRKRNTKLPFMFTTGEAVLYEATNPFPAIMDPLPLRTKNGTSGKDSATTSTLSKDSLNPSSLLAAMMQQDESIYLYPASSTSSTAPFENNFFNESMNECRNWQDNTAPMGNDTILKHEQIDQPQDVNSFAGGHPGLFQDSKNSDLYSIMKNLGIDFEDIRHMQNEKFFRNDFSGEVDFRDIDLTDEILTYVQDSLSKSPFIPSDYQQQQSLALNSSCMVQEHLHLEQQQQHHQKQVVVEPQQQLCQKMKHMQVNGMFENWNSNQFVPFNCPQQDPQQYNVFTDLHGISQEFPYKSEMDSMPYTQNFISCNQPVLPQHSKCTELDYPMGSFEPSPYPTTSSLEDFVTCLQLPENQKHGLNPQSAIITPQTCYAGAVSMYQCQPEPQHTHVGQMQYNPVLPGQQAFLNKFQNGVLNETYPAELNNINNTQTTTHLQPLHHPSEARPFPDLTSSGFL
Sequence of Vitamin D3 receptor (Homo sapiens) (P11473 whole entry, looked up): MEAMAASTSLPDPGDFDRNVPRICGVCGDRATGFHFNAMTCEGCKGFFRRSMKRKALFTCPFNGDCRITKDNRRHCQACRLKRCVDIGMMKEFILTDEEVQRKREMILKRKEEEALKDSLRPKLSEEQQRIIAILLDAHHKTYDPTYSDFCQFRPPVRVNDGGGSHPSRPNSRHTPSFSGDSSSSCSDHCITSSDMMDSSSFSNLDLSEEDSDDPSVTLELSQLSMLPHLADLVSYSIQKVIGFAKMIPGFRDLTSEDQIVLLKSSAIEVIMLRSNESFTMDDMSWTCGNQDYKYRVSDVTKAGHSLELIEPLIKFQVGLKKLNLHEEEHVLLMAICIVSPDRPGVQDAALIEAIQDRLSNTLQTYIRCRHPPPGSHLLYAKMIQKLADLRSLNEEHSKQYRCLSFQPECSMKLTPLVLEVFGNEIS
Sequence of Bile acid receptor (Homo sapiens) (Q96RI1 whole entry, looked up): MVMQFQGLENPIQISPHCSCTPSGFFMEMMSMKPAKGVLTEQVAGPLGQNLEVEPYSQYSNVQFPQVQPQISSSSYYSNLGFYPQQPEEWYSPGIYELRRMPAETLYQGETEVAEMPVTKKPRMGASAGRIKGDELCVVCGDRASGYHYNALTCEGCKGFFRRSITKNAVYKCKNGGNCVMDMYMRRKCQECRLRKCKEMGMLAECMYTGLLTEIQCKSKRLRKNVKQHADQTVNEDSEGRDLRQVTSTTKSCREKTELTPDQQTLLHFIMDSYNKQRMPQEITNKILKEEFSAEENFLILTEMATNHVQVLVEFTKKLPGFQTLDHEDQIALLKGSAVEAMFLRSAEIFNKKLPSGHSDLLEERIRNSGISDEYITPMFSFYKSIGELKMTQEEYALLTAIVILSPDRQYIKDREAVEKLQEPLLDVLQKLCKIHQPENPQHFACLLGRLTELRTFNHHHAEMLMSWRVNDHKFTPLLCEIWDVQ
Sequence of Peroxisome proliferator-activated receptor delta (Homo sapiens) (Q03181 whole entry, looked up): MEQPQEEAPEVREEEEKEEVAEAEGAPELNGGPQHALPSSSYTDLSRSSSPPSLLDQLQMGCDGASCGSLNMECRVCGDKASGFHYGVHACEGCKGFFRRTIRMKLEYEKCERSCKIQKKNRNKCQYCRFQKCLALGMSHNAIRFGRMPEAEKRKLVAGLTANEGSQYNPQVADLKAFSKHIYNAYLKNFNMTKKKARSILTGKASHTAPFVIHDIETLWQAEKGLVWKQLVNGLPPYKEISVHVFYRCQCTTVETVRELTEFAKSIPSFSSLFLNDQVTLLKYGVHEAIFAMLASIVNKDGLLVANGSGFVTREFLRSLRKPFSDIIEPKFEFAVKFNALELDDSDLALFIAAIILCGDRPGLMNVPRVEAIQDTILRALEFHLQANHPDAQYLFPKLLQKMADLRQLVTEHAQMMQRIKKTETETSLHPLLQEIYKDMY

Row | Structure (SMILES) | Potency [1] | Potency [2] | outcome [3] | Potency [4] | Potency [5] | Potency [6] | Potency [7] | Potency [8] | Potency [9] | Potency [10] | outcome [11] | Potency [12] | outcome [13] | outcome [14] | Potency [15] | Potency [16] | Potency [17] | Potency [18] | outcome [19] | Potency [20]
1 | Nc1nc2ccc(OC(F)(F)F)cc2s1 | 10.6 µM (active) | inactive | inactive | inactive | inactive | inactive | inactive | inactive | inactive | inactive | inactive | inactive | inactive | inactive | inactive | – | – | – | – | –
2 | C[C@@H]1C[C@H]2[C@@H]3CCC4=CC(=O)C=C[C@]4(C)[C@@]3(F)[C@@H](O)C[C@]2(C)[C@@]1(O)C(=O)COP(=O)(O)O | inactive | inactive | inactive | inactive | inactive | inactive | inactive | inactive | inactive | – | inactive | inactive | inactive | inactive | inactive | inactive | inactive | inactive | – | –
3 | CCC(CO)(CO)[N+](=O)[O-] | inactive | inactive | inactive | inactive | inactive | inactive | inactive | – | inactive | inactive | inactive | inactive | inactive | inactive | inactive | inactive | inactive | inactive | inactive | inactive
4 | COc1ccc(-n2nc(C(F)F)cc2-c2ccc(S(C)=O)cc2)cc1 (configuration not stated) | inactive | inactive | inactive | inactive | inactive | inactive | inactive | inactive | – | – | inactive | – | – | – | inactive | inactive | inactive | inactive | – | –
5 | O=C1CC[C@@H](C(=O)O)N1 | inactive | inactive | inactive | inactive | inactive | inactive | inactive | – | inactive | inactive | inactive | inactive | inactive | inactive | inactive | inactive | inactive | inactive | – | –
6 | C=C(C)C(=O)OCCC(F)(F)C(F)(F)C(F)(F)C(F)(F)C(F)(F)C(F)(F)F | inactive | inactive | inactive | – | inactive | inactive | inactive | – | inactive | inactive | – | – | inactive | inactive | inactive | inactive | inactive | inactive | inactive | inactive
7 | COc1ccc(CCN(C)CCCN2CCc3cc(OC)c(OC)cc3CC2=O)cc1OC | inactive | inactive | inactive | – | inactive | inactive | inactive | inactive | – | inactive | inactive | inactive | – | – | inactive | inactive | inactive | inactive | – | –
8 | CC[C@H]1OC(=O)[C@H](C)[C@@H](O[C@H]2C[C@@](C)(OC)[C@@H](O)[C@H](C)O2)[C@H](C)[C@@H](O[C@@H]2O[C@H](C)C[C@H](N(C)C)[C@H]2O)[C@](C)(O)C[C@@H](C)C(=O)[C@H](C)[C@@H](O)[C@]1(C)O | inactive | inactive | inactive | – | inactive | inactive | – | – | inactive | – | – | – | inactive | inactive | inactive | inactive | inactive | inactive | – | –
9 | O=CNNC=O | inactive | inactive | inactive | – | inactive | inactive | inactive | – | – | – | inactive | inactive | inactive | inactive | inactive | inactive | inactive | inactive | – | –
10 | C=CC(=O)O | inactive | inactive | inactive | inactive | inactive | – | inactive | inactive | – | – | inactive | inactive | inactive | inactive | inactive | inactive | inactive | inactive | – | –
11 | c1ccc2sc(SSc3nc4ccccc4s3)nc2c1 | inactive | inactive | inactive | – | inactive | 13 µM (active) | inactive | – | – | – | inactive | inactive | inactive | inactive | inactive | inactive | inactive | inactive | inactive | inactive
12 | O=C(O)CO | inactive | inactive | inactive | inactive | inactive | – | inactive | inactive | inactive | inactive | inactive | inactive | inactive | – | inactive | – | inactive | inactive | – | –
13 | CN1C(CSCC(F)(F)F)Nc2cc(Cl)c(S(N)(=O)=O)cc2S1(=O)=O (configuration not stated) | inactive | inactive | inactive | inactive | inactive | – | inactive | inactive | inactive | – | inactive | – | inactive | inactive | inactive | inactive | inactive | inactive | – | –
14 | COC(C)(C)OC | inactive | inactive | inactive | – | inactive | inactive | inactive | – | inactive | inactive | inactive | – | inactive | inactive | inactive | – | inactive | inactive | inactive | inactive
15 | [Cl][Nd]([Cl])[Cl] | inactive | inactive | inactive | – | inactive | – | inactive | inactive | inactive | inactive | inactive | – | inactive | – | inactive | – | inactive | – | – | –
16 | O=P(O)(O)Oc1ccccc1 | inactive | inactive | inactive | inactive | inactive | – | inactive | inactive | inactive | inactive | – | – | inactive | inactive | inactive | inactive | inactive | inactive | inactive | inactive
17 | CC(=O)C(C)=O | inactive | inactive | inactive | – | inactive | inactive | inactive | – | inactive | inactive | inactive | inactive | inactive | inactive | inactive | inactive | inactive | inactive | inactive | inactive
18 | CC(=O)NCCO | inactive | inactive | inactive | inactive | inactive | – | inactive | – | inactive | inactive | inactive | inactive | inactive | inactive | inactive | inactive | inactive | inactive | – | –
